ARNT TACC3 PPI – disruptors of human ARNT/TACC3 interaction. Q9Y6A5. AlphaScreen His-ARNT PAS-B/GST-TACC3 binding, luminescence; TACC3 fragment carries E629A point mutation. inhibition, % at 9.99 µM. hit rate 0.66% among 390,000;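 active = mean inhibition of replicates at least 50% and at least half of replicates each reaching 50%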;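 also: 0% = complete ARNT plus TACC3 wells and 100% = ARNT alone without TACC3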
SUMO Mot1 rescue – blocks SUMOylation pathway, rescuing yeast Mot1-301 growth | S. cerevisiae Mot1-301 growth rescue, ATP luminescence, 38.5C; percent above DMSO median, 100 means doubled | hit rate 1% among 320,000 | growth rescue, % at 18.8 µM | AID 2716;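 active = every valid replicate shows activation above 250% relative to neutral control wells; inactive = the rest, any valid replicate at or below 250%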;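 also: OY570 slx delta 5 strain wells were the positive control but not used for scaling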
A1 inh – inhibitors of the anti-apoptotic protein A1, read as caspase activation; MEF A1-2A-BIM cells, Caspase-Glo 3/7 luminescence, 3 h; percent of clofoctol response, vehicle zero; caspase activation, % (test concentration not listed); hit rate 0.066% among 330,000;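 active = over half of replicate activation scores above 10%, or exactly half above 10 with the replicate mean above 10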
aDG glyco up – increases alpha dystroglycan glycosylation. Pro5-aDG cells, alpha-DG glycosylation AlphaScreen (IIH6); 0% Pro5, 100% B10-LARGE cell signal. activation, % at 10 µM. hit rate 0.22% among 360,000;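 active = activation of at least 8% versus controls, or a plate z-score of at least 8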;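 also: Pro5 are CHO cells carrying HIG-tagged alpha-DG that lacks glycosylation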
AI-2 QS modul – modulates the Vibrio harveyi AI-2 quorum sensing system | activity change, % at 7.5 µM | AID 2094 | hit rate 0.4% among 300,000 | Vibrio harveyi JMH597 AI-2 luminescence/OD600 ratio, 9 h; stronger effect = lower value; strain lacks LuxN and CqsS sensors; 0 = neutral-control median; in the data active = activity change below about -75%, passing the limit was not always enough;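 also: luminescence divided by OD600 gain over 9 h not by final OD600 alone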
Starred values were filed as active, the others as inactive; ! = not confirmed by another sample. Sampled rows, rich in hits. Any-hit rate of the full collection: about 1.8%.

How did Cc1cccc(NC(=O)/C(C#N)=C/c2cn(CC(=O)NCc3ccco3)c3ccccc23)c1 do in these assays?
ARNT TACC3 PPI: -4; SUMO Mot1 rescue: -18; A1 inh: 53*; aDG glyco up: 0

What do the screens show for `COc1nc(OC)nc(N2CCC(C(=O)NCc3ccco3)CC2)n1`?
ARNT TACC3 PPI: -2; SUMO Mot1 rescue: 12; A1 inh: 1; aDG glyco up: 0; AI-2 QS modul: 4

What do the screens show for `COc1cc(CN2CCc3ccccc3C2)ccc1O`?
ARNT TACC3 PPI: -14; SUMO Mot1 rescue: 55; A1 inh: 33*; aDG glyco up: 0; AI-2 QS modul: 31

How did O=C(O)c1cccnc1C(=O)O do in these assays?
ARNT TACC3 PPI: 50*; SUMO Mot1 rescue: 19; A1 inh: 0; aDG glyco up: 0

Results for Oc1c(C(c2ccccc2)N2CCCCC2)sc2ncnn12 (stereo unspecified) ?
ARNT TACC3 PPI: -13; SUMO Mot1 rescue: 462*; A1 inh: -1; aDG glyco up: 0; AI-2 QS modul: 10

Results for Cc1cc(C)n(/N=C/c2c[nH]c3ccccc23)c(=O)c1C#N ?
ARNT TACC3 PPI: 0; SUMO Mot1 rescue: 296*; A1 inh: 0; aDG glyco up: 0; AI-2 QS modul: 17

Results for Cc1ccc(N(CC(=O)NC2CCCC2)C(=O)CCCC(=O)Nc2ccccn2)cc1C ?
ARNT TACC3 PPI: -3; SUMO Mot1 rescue: -2; A1 inh: -1; aDG glyco up: 0; AI-2 QS modul: 29

Results for CCCCc1cc(=O)oc2cc(OCC(=O)N[C@@H](Cc3ccccc3)C(=O)O)ccc12 ?
ARNT TACC3 PPI: -4; SUMO Mot1 rescue: 523*; A1 inh: 0; aDG glyco up: 0; AI-2 QS modul: 23

What do the screens show for `Cc1ccccc1NC(=S)N/N=C/c1ccc(O)cc1O`?
ARNT TACC3 PPI: 58*; SUMO Mot1 rescue: -8; A1 inh: 0; aDG glyco up: 0; AI-2 QS modul: 45

Results for Cc1ccc(NC(=O)Cn2nnc(C(=O)Nc3ccc(F)c(Cl)c3)c2N)cc1 ?
ARNT TACC3 PPI: -2; SUMO Mot1 rescue: 119; A1 inh: -2; aDG glyco up: 0; AI-2 QS modul: 19

How did O=C(COc1ccc(F)cc1Cl)Nc1nc(-c2ccccn2)cs1 do in these assays?
ARNT TACC3 PPI: 48*; SUMO Mot1 rescue: 211; A1 inh: 0; aDG glyco up: 1; AI-2 QS modul: 49

Results for Cc1cccc(C(=O)CC(=O)c2cc(Cl)ccc2O)c1 ?
ARNT TACC3 PPI: 18; SUMO Mot1 rescue: 213; A1 inh: -1; aDG glyco up: 0; AI-2 QS modul: 149

How did CCOC(=O)C(C)Oc1c(Br)cc(C2NC(=O)NC(C)=C2C(C)=O)cc1OCC (stereo unspecified) do in these assays?
ARNT TACC3 PPI: -11; SUMO Mot1 rescue: 1; A1 inh: 1; aDG glyco up: 0; AI-2 QS modul: 10

Results for COc1ccc(Oc2nc(-c3ccccn3)nc3ccccc23)cc1 ?
SUMO Mot1 rescue: -6; A1 inh: -3; aDG glyco up: 2; AI-2 QS modul: 29

What do the screens show for `COc1cc(NCCCCCCCN)c2ncccc2c1`?
ARNT TACC3 PPI: 17; SUMO Mot1 rescue: 41; A1 inh: 0; aDG glyco up: 0; AI-2 QS modul: 18

Results for CN(CC(=O)NC(c1ccccc1)c1ccccc1)Cc1nc2ccccc2c(=O)[nH]1 ?
ARNT TACC3 PPI: -1; SUMO Mot1 rescue: -4; A1 inh: 0; aDG glyco up: 0; AI-2 QS modul: 10

How did CCN(CC)S(=O)(=O)c1ccc(N/N=C/c2ccc(O)cc2O)nc1 do in these assays?
ARNT TACC3 PPI: 46*; SUMO Mot1 rescue: -22; A1 inh: 0; aDG glyco up: 1; AI-2 QS modul: 96

What do the screens show for `C[C@H]1CN([C@@H](C)CO)C(=O)c2cc(-c3cncnc3)cnc2O[C@@H]1CN(C)Cc1ccc(F)cc1`?
ARNT TACC3 PPI: -11

How did NC(=O)CNC(=O)c1cccc(Cl)c1 do in these assays?
ARNT TACC3 PPI: active; SUMO Mot1 rescue: 7; A1 inh: 1; aDG glyco up: 0; AI-2 QS modul: -2

Results for C[C@@H]1CCCCO[C@H](CN(C)S(=O)(=O)c2cccs2)[C@@H](C)CN([C@@H](C)CO)C(=O)c2cc(NS(C)(=O)=O)ccc2O1 ?
ARNT TACC3 PPI: active

How did Cc1ccc(N2CC(=O)N(NC(=O)CN3CCN(c4ccccc4)CC3)CC2=O)cc1 do in these assays?
ARNT TACC3 PPI: -2; SUMO Mot1 rescue: 4; A1 inh: 0; aDG glyco up: 0; AI-2 QS modul: 16

How did CC1=C(O)C(=O)C(C2=C(O)C(=O)C(C)=C(O)C2=O)=C(O)C1=O do in these assays?
ARNT TACC3 PPI: 66*; aDG glyco up: 0

What do the screens show for `COCc1cc(CN2CCCC2)c(O)c2ncccc12`?
ARNT TACC3 PPI: 60*; SUMO Mot1 rescue: -2; A1 inh: 0; aDG glyco up: 0; AI-2 QS modul: 18

What do the screens show for `O=C(CN1C(=O)c2ccccc2C1=O)Nc1ccc(N2CCOCC2)cc1`?
ARNT TACC3 PPI: 3; SUMO Mot1 rescue: 5; A1 inh: 1; aDG glyco up: 0; AI-2 QS modul: -5

How did C=CCc1cccc(/C=N/NC(=O)C[n+]2ccccc2)c1O do in these assays?
ARNT TACC3 PPI: 80*; SUMO Mot1 rescue: 84; A1 inh: -2; aDG glyco up: 0; AI-2 QS modul: 6

How did C[C@@H]1CN([C@@H](C)CO)C(=O)Cc2cc(NC(=O)C3CC3)ccc2O[C@@H]1CN(C)Cc1ccc(C(=O)Nc2ccccc2N)cc1 do in these assays?
ARNT TACC3 PPI: 1

What do the screens show for `CN1CCCCCC1C(=O)N1CCC(N2CCC(C(=O)N3CCOCC3)CC2)CC1` (stereo unspecified)?
ARNT TACC3 PPI: -4; SUMO Mot1 rescue: 270*; A1 inh: 1; aDG glyco up: 0; AI-2 QS modul: 4

Results for CCN1/C(=C/C=C/c2oc3ccc(-c4ccccc4)cc3[n+]2CC)Oc2ccc(-c3ccccc3)cc21 ?
ARNT TACC3 PPI: -26; SUMO Mot1 rescue: 339*; A1 inh: -1; aDG glyco up: 0; AI-2 QS modul: -1

Results for Cc1[nH]n(-c2ccccc2)c(=O)c1C(C[N+](=O)[O-])c1ccc(F)cc1 (stereo unspecified) ?
ARNT TACC3 PPI: 23; SUMO Mot1 rescue: 173; A1 inh: 0; aDG glyco up: 1; AI-2 QS modul: 8

Results for CCOC(=O)c1sc(=S)n(Cc2ccccc2)c1N ?
ARNT TACC3 PPI: 16; SUMO Mot1 rescue: -18; A1 inh: -1; aDG glyco up: 0; AI-2 QS modul: -86*

How did COC(=O)[C@@H]1C[C@@]2(O)[C@@H](O)[C@@H](O)[C@@H](O)C[C@H]2N1CC1CCCCC1 do in these assays?
ARNT TACC3 PPI: -3; SUMO Mot1 rescue: 14; A1 inh: 0; aDG glyco up: 0; AI-2 QS modul: 17

How did O=c1cc(O)n(C2CCCCCC2)c(=O)[nH]1 do in these assays?
ARNT TACC3 PPI: active; SUMO Mot1 rescue: -19; A1 inh: 0; aDG glyco up: 0; AI-2 QS modul: 5

Results for C=CCN(c1ccc(C(=O)Nc2ccc3c(c2)n(C)c(=O)n3C)cc1)S(C)(=O)=O ?
ARNT TACC3 PPI: -3; SUMO Mot1 rescue: 0; A1 inh: 0; aDG glyco up: 0; AI-2 QS modul: 45

Source: PubChem (several laboratories)
